DT40 TDP1 CPT = growth inhibition of DT40 Tdp1-/-;hTDP1 cells with camptothecin (screen for TDP1 inhibitors); actives 12% (n = 420,000); chicken DT40 Tdp1-/-;hTDP1 cells + 20 nM CPT, ATP luminescence, 48 h; Potency, µM (highest dose often 46.2 µM), for inactives: at the top dose activity change, negative = growth inhibition, most hits filed as inhibitors; further: potency means the concentration at half of the fitted maximal effect; nearly all actives have a fitted effect of over 55% in size
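Chicken DT40 Tdp1-/- cells complemented with human TDP1, 400 cells/well, exposed to compounds plus 20 nM camptothecin for at least 48 h at 37 C; viability read as ATP content by CellTiter-Glo luminescence.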
LDHA block = LDHA (human) enzyme inhibition. P00338. purified LDHA, NADH/diaphorase-resazurin fluorescence; hits give low values. activity change, % (values are at about 110 or 230 µM). actives 0.15% (n = 480,000); in the data active means activity change below about -30%; inconclusive means mostly about -25% to -30%;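 further: plate controls were DMSO wells for no effect and wells without enzyme for full effect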
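Human LDH5 (2 nM) was incubated with 0.06 mM NADH and 0.2 mM pyruvate for 5 min at room temperature in Tris pH 7.4. Remaining NADH was coupled through diaphorase/resazurin, and resorufin fluorescence was read at 0 and 20 min.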
IL-1B inflam inh = blocks inflammasome-driven IL-1 beta release. activity change, % at 57.5 µM. AID 743279. THP-1 LPS/ATP IL-1B secretion, AlphaLISA, 16 h; hits give low values. actives 4.7% (n = 360,000); in the data active means activity change below about -50%; inconclusive means mostly about -30% to -49%
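THP-1 cells pretreated 1 hr with compounds (up to 57.5 uM final), then stimulated with LPS (250 ng/mL final) plus ATP (1.25 mM final); secreted IL-1B measured by AlphaLISA after 16 hr, decreased signal indicating inhibition.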
DT40 TDP1 no CPT = qHTS for Inhibitors of human tyrosyl-DNA phosphodiesterase 1 (TDP1): qHTS in cells in absence of CPT; DT40 Tdp1-/- hTDP1 cells, no CPT, ATP luminescence, 48 h; Potency, µM (highest dose often 46.2 µM), for inactives: at the top dose activity change, negative = growth inhibition, usual class: inhibitors; actives 15% (n = 420,000); AID 686978, 2013; further: potency means the concentration at half of the fitted maximal effect; nearly all actives have a fitted effect of over 55% in size
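A cellular qHTS used chicken DT40 cells lacking endogenous Tdp1 but carrying stably transfected human TDP1. Compounds were applied without camptothecin, and cell growth kinetics were judged by ATP-dependent luminescence after ≥48 hr.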
RORgamma inh = blocks mouse ROR gamma transcriptional activity | Potency, µM (doses to about 53.6 µM), inactives show at the top dose activity change, negative = inhibition, hits mostly inhibitors | Drosophila S2 Gal4-RORgamma UAS-luciferase reporter, 20 h | actives 5.4% (n = 310,000) | P51450; further: potency means the concentration at half of the fitted maximal effect; nearly all actives have a fitted effect of over 60% in size
Target sequence (P51450 whole entry, looked up, the tested form may be a part): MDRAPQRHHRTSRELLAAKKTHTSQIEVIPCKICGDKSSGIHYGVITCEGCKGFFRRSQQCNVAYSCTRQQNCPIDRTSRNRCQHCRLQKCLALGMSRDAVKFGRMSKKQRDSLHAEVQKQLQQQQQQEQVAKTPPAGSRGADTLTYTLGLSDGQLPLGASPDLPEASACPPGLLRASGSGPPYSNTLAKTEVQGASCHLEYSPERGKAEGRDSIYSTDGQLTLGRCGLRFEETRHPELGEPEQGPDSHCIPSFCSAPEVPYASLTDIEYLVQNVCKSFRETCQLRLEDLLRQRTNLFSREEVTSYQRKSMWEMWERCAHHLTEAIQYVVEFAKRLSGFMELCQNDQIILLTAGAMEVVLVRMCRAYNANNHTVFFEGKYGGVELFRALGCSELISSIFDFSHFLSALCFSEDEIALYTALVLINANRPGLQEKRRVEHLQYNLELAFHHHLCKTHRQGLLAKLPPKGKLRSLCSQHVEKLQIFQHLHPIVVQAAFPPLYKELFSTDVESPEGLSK
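Drosophila Schneider cells stably carrying a metallothionein-driven Gal4 DBD–ROR gamma fusion and a UAS-Photinus luciferase reporter were exposed to compound for 1 hr, then induced with copper sulfate (700 uM final) for 20 hr at ambient temperature before luminescence reading.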
Gal4-VP16 FLuc = inhibits Gal4-VP16 luciferase reporter, ROR gamma counter-screen | actives 3.5% (n = 310,000) | Drosophila S2 Gal4-VP16 UAS-luciferase, luminescence, 20 h | Potency, µM (top dose mostly 53.6 µM), inactives show top-dose activity, negative = inhibition, most hits filed as inhibitors;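 further: Gal4-VP16 expression switched on by copper sulfate through the metallothionein promoter; potency means the concentration at half of the fitted maximal effect; nearly all actives have a fitted effect of over 50% in size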
Starred values were filed as active, the others as inactive. Most compounds without a hit are left out; they make up all but 18% or so of the library. Unless noted, the call rests on the fitted dose curve; in most records, active means well fitted curve in the direction sought with a large enough effect; inconclusive means small, poorly fitted or top-dose-only effect, or another doubt; inactive means no such curve, though single readings can be large; an effect the other way counts as inactive or inconclusive. Unless noted, on the % scale 0 is the no-effect control and ±100 the full control effect.

How did CCOc1cccc(-c2c(C(=O)N/N=C/c3c(F)cccc3Cl)nnn2-c2nonc2N)c1 do in these assays?
DT40 TDP1 CPT: 3.9%; LDHA block: -5.5; IL-1B inflam inh: -0.3; DT40 TDP1 no CPT: 9.6%; RORgamma inh: -2.3%; Gal4-VP16 FLuc: -3.5%

What do the screens show for `Cc1ccc(NC(=O)Nc2nc3ccccc3s2)cc1NC(=O)Nc1nc2ccccc2s1`?
DT40 TDP1 CPT: inconclusive; LDHA block: -19.9; IL-1B inflam inh: 8.7; DT40 TDP1 no CPT: 13µM*; RORgamma inh: 21.5%; Gal4-VP16 FLuc: 8.0%

Results for O=C(NC(=S)Nc1ccc(N2CCCCC2)c(Cl)c1)c1ccc2c(c1)OCCO2 ?
DT40 TDP1 CPT: 16.4µM*; LDHA block: 1.3; IL-1B inflam inh: -7.4; DT40 TDP1 no CPT: 20.6µM*; RORgamma inh: 3.16µM*; Gal4-VP16 FLuc: 6.31µM*

What do the screens show for `COc1ccc(Cn2ccc3nc(C)c(C(=O)N4CCN(c5ccc(OC)cc5)CC4)cc3c2=O)cc1`?
DT40 TDP1 CPT: 23.1µM*; LDHA block: -1.2; DT40 TDP1 no CPT: 23.1µM*

Results for COc1ccc(C(=O)Nc2cc3c(cc2C(=O)c2ccc(C)cc2)OCCO3)cc1 ?
LDHA block: -4.6

Results for O=C(O)c1cc(NCc2ccc(OCc3ccccc3)cc2)ccc1N1CCOCC1 ?
LDHA block: 8.1

How did CN1CCCN(Cc2ccccc2C(F)(F)F)CC1 do in these assays?
DT40 TDP1 CPT: -12.8%; LDHA block: -33.9*; IL-1B inflam inh: -23.5; DT40 TDP1 no CPT: inconclusive; RORgamma inh: 3.2%; Gal4-VP16 FLuc: -6.9%

What do the screens show for `Cc1ccc(NC(=O)C2=C(c3ccccc3)NC(=S)NC2c2ccc(Br)cc2)cc1` (stereo unspecified)?
LDHA block: -2.9

How did COc1ccc(-c2nn(-c3ccccc3)cc2/C=N/Nc2cccc(C(=O)O)c2)cc1 do in these assays?
DT40 TDP1 CPT: -22.8%; LDHA block: 3.8; IL-1B inflam inh: -17.6; DT40 TDP1 no CPT: -27.8%; RORgamma inh: inconclusive; Gal4-VP16 FLuc: -3.3%

How did C=CC(COCc1ccccc1)N(C(=O)OC(C)(C)C)S(=O)(=O)c1ccccc1Br (stereo unspecified) do in these assays?
DT40 TDP1 CPT: inconclusive; LDHA block: 1.4; IL-1B inflam inh: -3.8; DT40 TDP1 no CPT: 16.4µM*; RORgamma inh: 39.3%; Gal4-VP16 FLuc: -4.1%

What do the screens show for `Cc1ccc(C)c(C(=O)N(Cc2nc(-c3ccc(Cl)cc3)no2)C(C)C)c1`?
DT40 TDP1 CPT: inconclusive; LDHA block: 0.8; IL-1B inflam inh: -8.4; DT40 TDP1 no CPT: 18.4µM*; RORgamma inh: -9.7%; Gal4-VP16 FLuc: -28.8%

How did Cc1ccccc1OCCn1c(CCNC(=O)C(C)C)nc2ccccc21 do in these assays?
DT40 TDP1 CPT: -18.9%; LDHA block: -6.1; IL-1B inflam inh: 11.2; DT40 TDP1 no CPT: inconclusive; RORgamma inh: inconclusive; Gal4-VP16 FLuc: 1.5%

How did Cc1cccc(NS(=O)(=O)c2ccc3c(c2)CC(C)N3C(=O)C2CCC2)c1C (stereo unspecified) do in these assays?
DT40 TDP1 CPT: inconclusive; LDHA block: 1.9; DT40 TDP1 no CPT: 18.4µM*

What do the screens show for `Cc1c([N+](=O)[O-])c([N+](=O)[O-])nn1CC(=O)NCCc1ccccc1`?
DT40 TDP1 CPT: -2.8%; LDHA block: -7.7; IL-1B inflam inh: -89.9*; DT40 TDP1 no CPT: 6.9%; RORgamma inh: -27.0%; Gal4-VP16 FLuc: inconclusive

What do the screens show for `CC(C)(C)C(=O)/C=c1/[nH]c(=O)/c(=C/c2ccc(O)c(Cl)c2)s1`?
LDHA block: 6.6

How did COc1cc(C(=O)NC2(C(F)(F)F)NC(=O)N(CCCc3ccccc3)C2=O)cc(OC)c1OC (stereo unspecified) do in these assays?
DT40 TDP1 CPT: inconclusive; LDHA block: -1.7; IL-1B inflam inh: -6.0; DT40 TDP1 no CPT: inconclusive; RORgamma inh: 3.8%; Gal4-VP16 FLuc: 7.1%
